PubChem BioAssay (Tox21)
Values joined by “and” are separate entries in the source; they are usually repeats but may differ in a detail not shown here. Identical values can stand only once. Inconclusive results are not listed. Active and inactive are the calls of the source. Unless noted, calls come from the whole dose curve; as a rule, active = well fitted curve in the direction sought with a large enough effect in the repeat runs; inconclusive = weak or mixed curves; inactive = no such curve, though single readings can be large; an effect the other way counts as inactive or inconclusive.

Key:
[1] = qHTS assay to identify small molecule antagonists of the glucocorticoid receptor (GR) signaling pathway - cell viability counter screen (AID 720693); note: nearly all actives have a fitted effect of over 55% in size
[2] = qHTS assay for identifying genotoxic compounds that show differential cytotoxicity against isogenic chicken DT40 cell lines with known DNA damage response pathways - wild type cell line (AID 743012); note: nearly all actives have a fitted effect of over 60% in size; note: potency is the fitted concentration of half-maximal effect
Method in brief: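 Viability of DNA repair-proficient chicken DT40 cells was assessed by CellTiter-Glo luminescence following 40 h compound exposure at 37 C/5% CO2.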

[3] = qHTS assay for identifying genotoxic compounds that show differential cytotoxicity against isogenic chicken DT40 cell lines with known DNA damage response pathways - Rev3 mutant cell line (AID 743014); note: nearly all actives have a fitted effect of over 55% in size; note: potency is the fitted concentration of half-maximal effect
[4] = qHTS assay for identifying genotoxic compounds that show differential cytotoxicity against isogenic chicken DT40 cell lines with known DNA damage response pathways - Rad54/Ku70 mutant cell line (AID 743015); note: nearly all actives have a fitted effect of over 60% in size; note: potency is the fitted concentration of half-maximal effect
[5] = qHTS assay to identify small molecule antagonists of the androgen receptor (AR) signaling pathway - cell viability counter screen (AID 743033; note: nearly all actives have a fitted effect of over 45% in size)
[6] = qHTS assay to identify small molecule antagonists of the androgen receptor (AR) signaling pathway using the MDA cell line - cell viability counter screen (AID 743041; note: nearly all actives have a fitted effect of over 45% in size)
Method in brief: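 qHTS viability read-out; MDA-kb2 AR-luc; R1881-stimulated; 16 h exposure at 37C, 0% CO2; CellTiter-Fluor, 30 min; fluorescence intensity.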

[7] = qHTS assay to identify small molecule antagonists of the thyroid receptor (TR) signaling pathway - cell viability counter screen (AID 743064); note: nearly all actives have a fitted effect of over 50% in size; note: potency is the fitted concentration of half-maximal effect
Method in brief: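 GH3.TRE-Luc cells, 4 h pre-plating; cpd + T3 1 nM final; 37 °C 23.5 h; CellTiter-Fluor 30 min; fluorescence read.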

[8] = qHTS assay to identify small molecule antagonists of the thyroid receptor (TR) signaling pathway (AID 743065); note: nearly all actives have a fitted effect of over 55% in size; note: potency is the fitted concentration of half-maximal effect
Method in brief: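 GH3.TRE-Luc rat pituitary cells carrying two TR response elements driving luciferase were plated for 4 h, given compound plus 1 nM T3 (final), and incubated 23.5 h at 37 C. ONE-Glo luminescence measured reporter inhibition; CellTiter-Fluor fluorescence tracked cytotoxicity.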

[9] = tested on: thyroid hormone receptor (rat, GH3 cells); assay: qHTS assay to identify small molecule agonists of the thyroid receptor (TR) signaling pathway (AID 743066; calls by dose curve; note: potency is the fitted concentration of half-maximal effect)
[10] = qHTS assay to identify small molecule antagonists of the estrogen receptor alpha (ER-alpha) signaling pathway - cell viability counter screen (AID 743074; calls by dose curve; note: nearly all actives have a fitted effect of over 45% in size)
[11] = qHTS assay to identify small molecule antagonists of the estrogen receptor alpha (ER-alpha) signaling pathway using the BG1 cell line - cell viability counter screen (AID 743081);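 note: compound given together with 17beta-estradiol as the ER stimulus; nearly all actives have a fitted effect of over 45% in size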; note: potency is the fitted concentration of half-maximal effect
[12] = biological target: Aromatase (Homo sapiens) (UniProt P11511); assay: qHTS assay to identify aromatase inhibitors (AID 743083); note: nearly all actives have a fitted effect of over 55% in size; note: potency is the fitted concentration of half-maximal effect
[13] = biological target: Estrogen receptor (Homo sapiens) (UniProt P03372); assay: qHTS assay to identify small molecule antagonists of the estrogen receptor alpha (ER-alpha) signaling pathway (AID 743069; active = well fitted curve in the direction sought with a large enough effect in the signal ratio in the repeat runs, not every such curve was filed as active; the % refers to the signal ratio; note: potency is the fitted concentration of half-maximal effect)
Method in brief: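 Screening used a UAS-driven beta-lactamase reporter integrated into HEK293 cells expressing ER-alpha, stimulated with 17beta-estradiol alongside test compounds over 18 hr at 37C; signal came from LiveBLAzer B/G FRET fluorescence.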

[14] = biological target: Estrogen receptor (Homo sapiens) (UniProt P03372); assay: qHTS assay to identify small molecule agonists of the estrogen receptor alpha (ER-alpha) signaling pathway (AID 743075; calls by dose curve)
[15] = biological target: Estrogen receptor (Homo sapiens) (UniProt P03372); assay: qHTS assay to identify small molecule agonists of the estrogen receptor alpha (ER-alpha) signaling pathway using the BG1 cell line (AID 743079); note: nearly all actives have a fitted effect of over 20% in size; note: potency is the fitted concentration of half-maximal effect
[16] = qHTS assay to identify small molecule antagonists of the estrogen receptor alpha (ER-alpha) signaling pathway using the BG1 cell line (AID 743080; calls by dose curve;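 note: BG1 cells stimulated with 17beta-estradiol alongside compound; series mostly up to about 70 µM; nearly all actives have a fitted effect of over 25% in size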)
Method in brief: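 BG1-Luc-4E2 cells (endogenous full-length ER-alpha, 4xERE luciferase) hormone-starved 5 days in charcoal-stripped FBS, plated 4,000/well for 24 h, then compound plus 17beta-estradiol for 21.5 h at 37 C; ONE-Glo luminescence read.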

[17] = biological target: Androgen receptor (Homo sapiens) (UniProt P10275); assay: qHTS assay to identify small molecule antagonists of the androgen receptor (AR) signaling pathway (AID 743035; active = well fitted inhibition curve with a large enough effect in the signal ratio in the repeat runs, not every such curve was filed as active; the % refers to the signal ratio; note: potency is the fitted concentration of half-maximal effect)
Method in brief: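 Reporter HEK293 cells were exposed to compounds and R1881 overnight (16 h, 37C); beta-lactamase activity was then quantified by FRET fluorescence.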

[18] = biological target: Androgen receptor (Homo sapiens) (UniProt P10275); assay: qHTS assay to identify small molecule agonists of the androgen receptor (AR) signaling pathway using the MDA cell line (AID 743040; note: nearly all actives have a fitted effect of over 20% in size)
Method in brief: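 Agonist activity is measured as luciferase luminescence in human MDA-kb2 cells whose MMTV reporter responds to both AR and GR. Compounds in DMSO incubate 16 h at 37C, 0% CO2, and ONE-Glo is read after 30 min.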

[19] = biological target: Androgen receptor (Homo sapiens) (UniProt P10275); assay: qHTS assay to identify small molecule antagonists of the androgen receptor (AR) signaling pathway using the MDA cell line (AID 743042; note: nearly all actives have a fitted effect of over 55% in size)
Method in brief: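 MDA-kb2 cells (human breast carcinoma, stably carrying an MMTV-luciferase reporter responsive to AR and GR) were plated at 3,000 cells/well and preincubated 5 hr at 37C, then given compound plus R1881 agonist for 16 h. ONE-Glo luminescence was read.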

[20] = biological target: Androgen receptor (Homo sapiens) (UniProt P10275); assay: qHTS assay to identify small molecule agonists of the androgen receptor (AR) signaling pathway (AID 743036; active = well fitted activation curve with a large enough effect in the signal ratio in the repeat runs, with a control signal flat, not every such curve was filed as active; the % refers to the signal ratio)
Method in brief: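 AR-bla HEK293 cells, 2,000/well; 4 h preincubation 37C/5% CO2; compound (DMSO) 16 h at 37C; LiveBLAzer B/G FRET substrate 2 h RT; fluorescence intensity read-out.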

Measured: Potency

Sequence of Aromatase (Homo sapiens) (P11511 whole entry, looked up): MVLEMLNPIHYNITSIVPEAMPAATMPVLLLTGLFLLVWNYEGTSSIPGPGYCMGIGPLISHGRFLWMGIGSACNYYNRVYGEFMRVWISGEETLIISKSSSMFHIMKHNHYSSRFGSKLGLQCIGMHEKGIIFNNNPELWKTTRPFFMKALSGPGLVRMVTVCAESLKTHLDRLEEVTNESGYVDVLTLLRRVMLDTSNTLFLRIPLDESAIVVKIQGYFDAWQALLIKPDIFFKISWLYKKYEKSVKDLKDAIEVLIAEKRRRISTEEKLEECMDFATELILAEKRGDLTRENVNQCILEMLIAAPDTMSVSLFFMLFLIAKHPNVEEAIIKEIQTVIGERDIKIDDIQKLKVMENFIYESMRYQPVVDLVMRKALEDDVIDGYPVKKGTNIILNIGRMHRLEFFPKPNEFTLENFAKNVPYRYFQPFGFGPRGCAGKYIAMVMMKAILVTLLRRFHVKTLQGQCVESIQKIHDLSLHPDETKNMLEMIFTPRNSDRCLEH
Sequence of Estrogen receptor (Homo sapiens) (P03372 whole entry, looked up): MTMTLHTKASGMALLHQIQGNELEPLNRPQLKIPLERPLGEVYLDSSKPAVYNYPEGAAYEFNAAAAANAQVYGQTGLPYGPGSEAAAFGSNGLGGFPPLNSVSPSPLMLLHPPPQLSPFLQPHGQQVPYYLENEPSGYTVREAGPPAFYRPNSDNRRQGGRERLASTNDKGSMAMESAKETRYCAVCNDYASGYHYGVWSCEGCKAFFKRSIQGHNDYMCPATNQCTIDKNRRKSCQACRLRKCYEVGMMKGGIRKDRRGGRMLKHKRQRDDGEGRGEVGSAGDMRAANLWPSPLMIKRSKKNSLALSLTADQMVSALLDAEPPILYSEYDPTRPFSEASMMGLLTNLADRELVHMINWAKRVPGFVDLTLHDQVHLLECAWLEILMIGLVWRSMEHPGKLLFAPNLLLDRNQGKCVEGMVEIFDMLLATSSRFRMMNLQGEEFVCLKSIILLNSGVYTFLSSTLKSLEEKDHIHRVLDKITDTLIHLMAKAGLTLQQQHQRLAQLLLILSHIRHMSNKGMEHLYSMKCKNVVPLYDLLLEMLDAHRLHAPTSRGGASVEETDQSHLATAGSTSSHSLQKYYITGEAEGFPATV
Sequence of Androgen receptor (Homo sapiens) (P10275 whole entry, looked up): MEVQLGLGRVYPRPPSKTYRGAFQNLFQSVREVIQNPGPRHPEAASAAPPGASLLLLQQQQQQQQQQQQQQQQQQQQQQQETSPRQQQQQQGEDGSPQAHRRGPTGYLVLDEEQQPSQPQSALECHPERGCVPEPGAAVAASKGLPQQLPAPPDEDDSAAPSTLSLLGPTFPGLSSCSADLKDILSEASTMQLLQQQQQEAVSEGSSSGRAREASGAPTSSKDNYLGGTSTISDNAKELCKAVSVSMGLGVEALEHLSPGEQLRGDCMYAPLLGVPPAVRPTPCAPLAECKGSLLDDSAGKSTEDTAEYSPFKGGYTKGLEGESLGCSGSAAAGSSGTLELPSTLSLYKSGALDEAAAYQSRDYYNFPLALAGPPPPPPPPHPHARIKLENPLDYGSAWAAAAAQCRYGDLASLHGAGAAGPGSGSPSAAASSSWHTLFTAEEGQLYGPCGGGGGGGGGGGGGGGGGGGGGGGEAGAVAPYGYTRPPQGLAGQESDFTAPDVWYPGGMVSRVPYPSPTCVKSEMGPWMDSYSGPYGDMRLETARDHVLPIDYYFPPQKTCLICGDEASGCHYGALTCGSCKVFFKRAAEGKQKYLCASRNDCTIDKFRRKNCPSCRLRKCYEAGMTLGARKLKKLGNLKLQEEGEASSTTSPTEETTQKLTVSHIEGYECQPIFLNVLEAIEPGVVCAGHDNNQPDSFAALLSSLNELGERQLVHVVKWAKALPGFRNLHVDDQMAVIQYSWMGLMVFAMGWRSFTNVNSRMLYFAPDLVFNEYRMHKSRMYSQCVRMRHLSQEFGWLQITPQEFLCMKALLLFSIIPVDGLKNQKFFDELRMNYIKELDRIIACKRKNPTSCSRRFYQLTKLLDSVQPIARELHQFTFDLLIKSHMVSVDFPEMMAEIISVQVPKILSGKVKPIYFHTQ

CCCCc1ncc(/C=C(\Cc2cccs2)C(=O)O)n1Cc1ccc(C(=O)O)cc1
not listed: [13] | [14] | [15] | [16] | [17] | [18] | [19] | [20]
inactive: all other assays above

CCN(CC)CCOC(=O)C(c1ccccc1)C1CCCCC1 (centres undefined)
active: [2] 21.1 µM | [3] 10.6 µM | [4] 23.7 µM | [7] 26.6 µM
not listed: [8] | [9] | [17] | [18] | [19] | [20]
inactive: all other assays above

CC(C)(C)OCC1CO1 (centres undefined)
inactive: [1] | [2] | [3] | [4] | [5] | [6] | [7] | [8] | [9] | [10] | [11]

O=C(O)c1ccccc1Cl
not listed: [13] | [14] | [15] | [16] | [17] | [18] | [19] | [20]
inactive: all other assays above

CCCCO
not listed: [13] | [14] | [15] | [16] | [17] | [18] | [19] | [20]
inactive: all other assays above

COc1ccc(C)cc1[N+](=O)[O-]
not listed: [13] | [14] | [15] | [16] | [17] | [18] | [19] | [20]
inactive: all other assays above

CCC(C)c1cc(C(C)(C)C)c(O)c(C(C)(C)C)c1 (centres undefined)
inactive: [1] | [2] | [3] | [4] | [5] | [6] | [7] | [10] | [11]
active: [9] 10.7 µM

CCCCC
inactive: [1] | [2] | [3] | [4] | [5] | [6] | [7] | [8] | [9] | [10] | [11]

CO[C@@H]1[C@H](OC(=O)/C=C/C=C/C=C/C=C/C(=O)O)CC[C@]2(CO2)[C@H]1[C@@]1(C)O[C@@H]1CC=C(C)C
active: [2] 1.9 nM and 12.2 nM | [3] 2.1 nM and 17.2 nM | [4] 2.7 nM and 10.9 nM
not listed: [8] | [13] | [17] | [18] | [19] | [20]
inactive: all other assays above

CCOC(=O)C(F)(F)F
active: [3] 34.4 µM
not listed: [13] | [14] | [15] | [16] | [17] | [18] | [19] | [20]
inactive: all other assays above

CCOC(=O)C1=C[C@]2(CC)CCCN3CCc4c(n1c1ccccc41)[C@@H]32
active: [2] 10.6 µM and 6.68 µM | [3] 10.6 µM and 9.44 µM | [4] 16.8 µM and 10.6 µM | [7] 9.44 µM
not listed: [8] | [9] | [17] | [18] | [19] | [20]
inactive: all other assays above

CNCCCCOc1ccccc1Cc1ccccc1
inactive: [1] | [5] | [6] | [10] | [14] | [15] | [16] | [11]
active: [2] 4.22 µM | [3] 3.35 µM | [4] 5.31 µM | [7] 11.9 µM | [8] 11.9 µM

O=P(O)(OCc1ccccc1)OCc1ccccc1
not listed: [9] | [17] | [18] | [19] | [20]
inactive: all other assays above

Brc1c2ccccc2cc2ccccc12
active: [15] 30.9 µM
not listed: [12] | [13] | [14] | [16] | [17] | [18] | [19] | [20]
inactive: all other assays above

Nc1ccc(S(=O)(=O)Nc2ccccc2)cc1
not listed: [13] | [14] | [15] | [16] | [17] | [18] | [19] | [20]
inactive: all other assays above

O=C1[C@H]2CCCC[C@H]2C(=O)N1CCCCN1CCN(c2nsc3ccccc23)CC1
active: [2] 6.68 µM | [3] 5.96 µM | [4] 5.96 µM | [7] 21.1 µM | [8] 29.8 µM | [11] 29.8 µM | [12] 29.8 µM
inactive: [1] | [9] | [10] | [14] | [15] | [16]

CC[N+]1(CC)CCC(=C(c2ccccc2)c2ccccc2)C1C (centres undefined)
inactive: [1] | [5] | [12]
active: [2] 8.41 µM | [3] 16.8 µM | [4] 13.3 µM

Cc1oc2c(NC(=O)c3c(Cl)cccc3Cl)cccc2c1C(C)(C)O
inactive: [1] | [5] | [9] | [14] | [11]
active: [2] 43.3 µM | [3] 27.3 µM | [4] 48.6 µM | [7] 24.3 µM | [8] 7.7 µM | [13] 43.6 µM [inhibitor]

CC(C)OC(=O)C(C)N(C(=O)c1ccccc1)c1ccc(F)c(Cl)c1 (centres undefined)
active: [2] 6.11 µM | [3] 6.86 µM | [4] 13.7 µM | [8] 61.1 µM
inactive: [1] | [5] | [9] | [10] | [11] | [12]

Cc1c(N)cccc1[N+](=O)[O-]
not listed: [7] | [12] | [13] | [15] | [17] | [18] | [19] | [20]
inactive: all other assays above

O=C(Cl)c1cc(C(=O)Cl)cc(C(=O)Cl)c1
active: [2] 19.3 µM | [3] 27.3 µM | [4] 19.3 µM
inactive: [1] | [5] | [6] | [9] | [10] | [14] | [15] | [16] | [11]

OCc1cc(C(O)CNCCCCCCOCCCCc2ccccc2)ccc1O (centres undefined)
inactive: [1] | [13] | [10] | [14]
active: [2] 3.35 µM and 2.37 µM | [3] 5.96 µM and 4.73 µM | [4] 5.31 µM and 3.35 µM | [7] 7.5 µM and 11.9 µM | [8] 10.6 µM and 8.41 µM | [11] 23.7 µM | [12] 26.6 µM

COc1ccc(-c2nc3ccc(C4=NNC(=O)CC4C)cc3[nH]2)cc1 (centres undefined)
active: [2] 11.9 µM | [3] 11.9 µM | [4] 18.8 µM | [17] 19 µM | [8] 23.7 µM
inactive: [1] | [18] | [6] | [19] | [9] | [10] | [11] | [12]

C=CC(=O)OCCOc1ccccc1
inactive: [1] | [5] | [6] | [7] | [9] | [10] | [11] | [12]
active: [2] 54.4 µM | [3] 61.1 µM | [8] 54.4 µM

CCCCCCCC/C=C\CCCCCCCC(=O)OCC
inactive: [1] | [2] | [3] | [4] | [5] | [6] | [8] | [9] | [10] | [11] | [12]

CCCCCCCCCCCCCCCCOS(=O)(=O)O
not listed: [4] | [7] | [8]
inactive: all other assays above

CCCOC(C(=O)OC1CCN(C)CC1)(c1ccccc1)c1ccccc1
active: [2] 5.96 µM | [3] 7.5 µM | [4] 11.9 µM | [7] 18.8 µM | [8] 26.6 µM
inactive: [1] | [6] | [13] | [10] | [14] | [15] | [16] | [12]

CC(C)CC(=O)C1C(=O)c2ccccc2C1=O
active: [17] 49 µM
not listed: [5] | [8] | [9] | [13]
inactive: all other assays above

O=C(O)C(S)C(S)C(=O)O (centres undefined)
active: [7] 26.6 µM | [8] 11.9 µM
inactive: [1] | [2] | [3] | [5] | [6] | [9] | [10] | [11] | [12]

Clc1ccc(Cn2c(CN3CCCC3)nc3ccccc32)cc1
active: [2] 4.03 µM | [3] 2.54 µM | [4] 7.17 µM | [8] 11.4 µM
inactive: [1] | [5] | [6] | [9] | [10] | [11] | [12]
